Here are results for five compounds from PubChem BioAssay (EPA / NIEHS).

Values joined by “and” are separate entries in the source; they are usually repeats but may differ in a detail not shown here. Equal entries are not always repeated. Records with an inconclusive call do not appear. Some compounds were tested as several samples or in several runs, with calls that do not always agree. Active and inactive are the calls of the source. Rule for the calls, unless noted: active = hit-call score of the fitted dose curve at least 0.9, where 1 is the maximum; inactive = score below 0.9.

Broadly, the AC50 is the concentration at which the activity in the assay is half-maximal.

A short description of test [1]: ATG_NFI_CIS: Attagene CIS-FACTORIAL HepG2 Assay for human Nuclear Factor I (NFI) (AID 2282989). To be noted: HepG2 cis-regulatory reporter, NFI response element transcription; actives raise or lower the signal. Put shortly:
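Read-out: reporter mRNA via RT-PCR plus capillary electrophoresis with fluorescence detection. Transiently transfected HepG2 (endogenous TF activity on cis promoters), 24 h compound exposure; gain or loss of signal fitted against DMSO.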

Test [2] has as its target Myc proto-oncogene protein (Homo sapiens) (UniProt P01106). Put plainly: ATG_Myc_CIS: Attagene CIS-FACTORIAL HepG2 Assay for human Myelocytomatosis (Myc) Proto-Oncogene Transcription Factor (AID 2282990). To be noted: HepG2, Attagene cis-reporter transcription factor activity; actives raise or lower the signal. Put shortly:
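Transiently transfected HepG2 cells bearing cis-promoter reporter units for endogenous transcription factors; 24 h exposure. Reporter mRNA measured by RT-PCR, 6-FAM primer extension, HpaI cut and capillary electrophoresis; bidirectional fit relative to DMSO.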

Test [3] in a line: ATG_NF_kB_CIS: Attagene CIS-FACTORIAL HepG2 Assay for human Nuclear Factor Kappa B (NF-kB) (AID 2282991). As to conditions: HepG2 Attagene cis-factorial NF-kB reporter mRNA; actives raise or lower the signal. Put shortly:
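Read-out: reporter transcript levels quantified by RT-PCR plus capillary electrophoresis of 6-FAM-labelled, HpaI-cut fragments. Transfected HepG2 cells, 24 h compound exposure, endogenous NF-kB-driven cis element; gain or loss scored versus DMSO.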

Test [4] in a line: ATG_NRF2_ARE_CIS: Attagene CIS-FACTORIAL HepG2 Assay for human Nuclear Factor Erythroid 2 Related Factor 2 (NFR2) response to Antioxidant Response Elements (ARE) (AID 2282992).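 For AC50: reporter mRNA level measured by RT-PCR and capillary electrophoresis fluorescence.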 To be noted: HepG2 Attagene ARE/NRF2 reporter, transcription factor activity; actives raise or lower the signal. Put shortly:
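Endogenous transcription factor activity in human liver HepG2 cells is tracked via a cis-element-driven reporter within a multiplexed set. mRNA induction is read by RT-PCR and capillary electrophoresis after 24 h, with DMSO as baseline.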

The nature of test [5]: ATG_Oct_MLP_CIS: Attagene CIS-FACTORIAL HepG2 Assay for human Octamer-Binding Transcription Factor (Oct) (AID 2282993). To be noted: HepG2 Attagene cis-factorial Oct reporter, mRNA; actives raise or lower the signal. Put shortly:
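Read-out: reporter mRNA via RT-PCR plus capillary electrophoresis of 6-FAM-labelled fragments. Transiently transfected HepG2, 24 h exposure, endogenous TF activity on cis elements. Gain or loss of signal fitted relative to DMSO.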

The target of test [6] is Cellular tumor antigen p53 (Homo sapiens) (UniProt P04637). Nature of the test: ATG_p53_CIS: Attagene CIS-FACTORIAL HepG2 Assay for human p53 Transcription Factor (AID 2282994). To be noted: HepG2 p53 cis-element reporter, Attagene mRNA; actives raise or lower the signal. The method, boiled down: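 Steps: transfect HepG2 with multiplexed cis reporter constructs; dose chemicals 24 h; extract RNA, reverse-transcribe, PCR-amplify reporter sequences; FAM-label, HpaI-digest, resolve fragments by CE. Activity fitted both directions relative to DMSO.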
Sequence of Cellular tumor antigen p53 (Homo sapiens) (P04637 whole entry, looked up, the tested form may be a part): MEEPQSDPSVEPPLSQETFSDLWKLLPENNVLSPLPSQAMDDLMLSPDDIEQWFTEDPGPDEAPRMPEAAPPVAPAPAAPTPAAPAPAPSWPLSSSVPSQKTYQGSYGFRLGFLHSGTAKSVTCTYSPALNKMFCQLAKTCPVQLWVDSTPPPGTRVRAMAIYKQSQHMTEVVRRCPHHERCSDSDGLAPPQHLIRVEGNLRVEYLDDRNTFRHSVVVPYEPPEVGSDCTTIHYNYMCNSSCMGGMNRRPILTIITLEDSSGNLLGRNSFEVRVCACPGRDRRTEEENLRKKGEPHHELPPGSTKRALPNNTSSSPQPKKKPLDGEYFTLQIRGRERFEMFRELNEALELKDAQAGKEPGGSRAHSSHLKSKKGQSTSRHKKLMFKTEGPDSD

Test [7] addresses human Peroxisome Proliferator-activated Receptor alpha (PPARa), PPARA (gene 5465) (UniProt Q07869). Nature of the test: ATG_PPARa_TRANS: Attagene TRANS-FACTORIAL HepG2 Assay for human Peroxisome Proliferator-activated Receptor alpha (PPARa) (AID 2283001; active = hit-call score of the fitted dose curve at least 0.9, where 1 is the maximum;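 for AC50: potency for gain of reporter signal over DMSO so agonist or activator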). Put shortly: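 HepG2, transient MRTU transfection, 24 h treatment. RT-PCR → FAM labelling → capillary electrophoresis. Fit vs DMSO, positive direction.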

The target of test [8] is human Peroxisome Proliferator-activated Receptor delta (PPARd), PPARD (gene 5467) (UniProt Q03181). Nature of the test: ATG_PPARd_TRANS: Attagene TRANS-FACTORIAL HepG2 Assay for human Peroxisome Proliferator-activated Receptor delta (PPARd) (AID 2283002; active = hit-call score of the fitted dose curve at least 0.9, where 1 is the maximum). Put shortly: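 HepG2 cells transiently transfected with GAL4-UAS multiplexed reporter units driven by exogenous chimeric NR-GAL4 proteins; 24 h compound exposure. Reporter mRNA measured by RT-PCR, 6-FAM primer extension, HpaI digestion and capillary electrophoresis; gain of signal fitted relative to DMSO.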
Sequence of human Peroxisome Proliferator-activated Receptor delta (PPARd), PPARD (gene 5467) (Q03181 whole entry, looked up, the tested form may be a part): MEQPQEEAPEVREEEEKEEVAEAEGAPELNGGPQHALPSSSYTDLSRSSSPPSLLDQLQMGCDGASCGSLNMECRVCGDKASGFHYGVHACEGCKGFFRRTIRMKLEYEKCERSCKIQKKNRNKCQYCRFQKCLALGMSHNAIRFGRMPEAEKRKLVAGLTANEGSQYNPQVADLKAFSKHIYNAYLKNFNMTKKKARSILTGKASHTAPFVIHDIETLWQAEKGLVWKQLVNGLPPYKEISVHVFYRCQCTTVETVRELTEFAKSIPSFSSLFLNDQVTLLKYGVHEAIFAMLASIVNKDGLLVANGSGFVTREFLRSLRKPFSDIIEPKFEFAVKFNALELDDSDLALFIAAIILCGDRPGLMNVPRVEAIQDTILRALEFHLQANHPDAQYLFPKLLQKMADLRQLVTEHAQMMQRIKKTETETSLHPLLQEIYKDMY

The target of test [9] is Nuclear receptor subfamily 1 group I member 2 (Homo sapiens) (UniProt O75469). Nature of the test: ATG_PXR_TRANS: Attagene TRANS-FACTORIAL HepG2 Assay for human Pregnane X Receptor (PXR) (AID 2283008; active = hit-call score of the fitted dose curve at least 0.9, where 1 is the maximum). The method, boiled down:
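HepG2 transfected (FuGene 6) with GAL4-UAS reporter units + PXR-Gal4 chimera; dosed 24 h. Total RNA → oligo(dT) RT → PCR → 6-FAM primer extension → HpaI cut → CE. Gain-of-signal vs DMSO.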

Test [10] has as its target human RAR-related Orphan Receptor beta (RORb), RORB (gene 6096) (UniProt Q92753). Nature of the test: ATG_RORb_TRANS: Attagene TRANS-FACTORIAL HepG2 Assay for human RAR-related Orphan Receptor beta (RORb) (AID 2283010; active = hit-call score of the fitted dose curve at least 0.9, where 1 is the maximum). Put shortly:
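Read-out is reporter mRNA induction, quantified by RT-PCR with fluorescent capillary electrophoresis, 24 h post-dose in transiently transfected HepG2 expressing exogenous NR-Gal4 chimera. Activity fitted upward versus DMSO.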

Test [11] deals with Retinoic acid receptor alpha (Homo sapiens) (UniProt P10276). Nature of the test: ATG_RARa_TRANS: Attagene TRANS-FACTORIAL HepG2 Assay for human Retinoic Acid Receptor alpha (RARa) (AID 2283005; active = hit-call score of the fitted dose curve at least 0.9, where 1 is the maximum). The method, boiled down: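 HepG2 transiently transfected with multiplex GAL4-UAS reporter units including a human RARa–GAL4 chimera; 24 h compound exposure. Reporter mRNA quantified by RT-PCR, 6-FAM labeling and capillary electrophoresis; gain of signal versus DMSO.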
Sequence of Retinoic acid receptor alpha (Homo sapiens) (P10276 whole entry, looked up, the tested form may be a part): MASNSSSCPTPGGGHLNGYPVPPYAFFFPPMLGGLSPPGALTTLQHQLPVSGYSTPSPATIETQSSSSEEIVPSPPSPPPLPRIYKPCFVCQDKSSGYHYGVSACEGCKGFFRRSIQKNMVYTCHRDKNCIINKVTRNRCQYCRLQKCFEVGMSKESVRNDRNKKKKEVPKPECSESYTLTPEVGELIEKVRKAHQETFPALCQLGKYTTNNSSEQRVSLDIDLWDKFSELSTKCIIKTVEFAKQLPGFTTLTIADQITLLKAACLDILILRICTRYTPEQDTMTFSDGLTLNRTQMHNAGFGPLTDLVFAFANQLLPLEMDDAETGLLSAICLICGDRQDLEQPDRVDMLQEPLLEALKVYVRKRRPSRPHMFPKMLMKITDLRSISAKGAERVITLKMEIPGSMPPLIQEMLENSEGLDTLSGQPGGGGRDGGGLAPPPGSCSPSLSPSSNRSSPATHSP

Test [12] has as its target human Retinoic Acid Receptor gamma (RARg), RARG (gene 5916) (UniProt P13631). Nature of the test: ATG_RARg_TRANS: Attagene TRANS-FACTORIAL HepG2 Assay for human Retinoic Acid Receptor gamma (RARg) (AID 2283009; active = hit-call score of the fitted dose curve at least 0.9, where 1 is the maximum). Put shortly:
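Transactivation of exogenous RARg-Gal4 fusion measured as reporter transcript induction after 24 h in transfected HepG2 cells. RNA reverse-transcribed, amplified, fluorescently labeled and resolved by capillary electrophoresis; increase relative to DMSO.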

In test [13] the target is human RAR-related Orphan Receptor gamma (RORg), RORC (gene 6097) (UniProt P51449). Nature of the test: ATG_RORg_TRANS: Attagene TRANS-FACTORIAL HepG2 Assay for human RAR-related Orphan Receptor gamma (RORg) (AID 2283011; active = hit-call score of the fitted dose curve at least 0.9, where 1 is the maximum). The method, boiled down: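 Activity is scored as increase in GAL4-UAS reporter mRNA over DMSO, detected by fluorescent RT-PCR and capillary electrophoresis in HepG2 cells transiently expressing a RORg-Gal4 chimera, 24 h after dosing.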
Sequence of human RAR-related Orphan Receptor gamma (RORg), RORC (gene 6097) (P51449 whole entry, looked up, the tested form may be a part): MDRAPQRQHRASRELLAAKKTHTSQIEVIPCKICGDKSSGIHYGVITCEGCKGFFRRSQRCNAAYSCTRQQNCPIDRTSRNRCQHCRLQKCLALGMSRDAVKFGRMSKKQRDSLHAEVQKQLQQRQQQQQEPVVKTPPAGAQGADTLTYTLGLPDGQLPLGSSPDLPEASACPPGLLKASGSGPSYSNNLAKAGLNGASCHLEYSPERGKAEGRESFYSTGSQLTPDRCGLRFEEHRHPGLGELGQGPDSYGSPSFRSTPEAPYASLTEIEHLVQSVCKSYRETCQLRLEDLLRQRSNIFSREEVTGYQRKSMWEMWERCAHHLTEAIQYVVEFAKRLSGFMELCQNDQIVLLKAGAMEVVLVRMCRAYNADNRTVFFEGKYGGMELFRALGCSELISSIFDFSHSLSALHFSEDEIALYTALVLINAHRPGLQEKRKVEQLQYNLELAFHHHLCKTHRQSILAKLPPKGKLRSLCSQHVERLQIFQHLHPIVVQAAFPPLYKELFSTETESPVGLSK

A short description of test [14]: BSK_3C_uPAR: BioMAP Diversity Plus: 3C Assay for Urokinase-type plasminogen activator receptor (uPAR) Biomarker Activity (AID 2282998). As to conditions: BioMAP 3C HUVEC, uPAR biomarker ELISA; actives raise or lower the signal. The method, boiled down: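 HUVEC primary cells; 24 h post-dose; uPAR by ELISA; gain or loss of signal fitted bidirectionally vs DMSO baseline.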

Test [15] is described as follows: BSK_3C_VCAM1: BioMAP Diversity Plus: 3C Assay for Vascular cell adhesion molecule 1 (VCAM1) Biomarker Activity (AID 2282999). To be noted: BioMAP 3C HUVEC, VCAM1 ELISA, cytokine-stimulated; actives raise or lower the signal. The method, boiled down:
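HUVEC primary cells, 24 h compound exposure; VCAM-1 by ELISA; gain/loss of signal fitted bidirectionally vs DMSO baseline.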
Background: In an ELISA, binding on a coated surface is turned into a signal by an enzyme label.

Test [16] is described as follows: BSK_4H_Eotaxin3: BioMAP Diversity Plus: 4H Assay for Eotaxin 3 Biomarker Activity (AID 2283000). To be noted: primary human endothelial cells (HUVEC); actives raise or lower the signal. Put shortly: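 Endothelial primary cells (human umbilical vein) exposed to compound for 24 h. ELISA detection of Eotaxin-3.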
Read-out in test [17]: Intercellular Adhesion Molecule 1 (ICAM1), ICAM1 (gene 3383)
Nature of the test: BSK_3C_ICAM1: BioMAP Diversity Plus: 3C Assay for Intercellular Adhesion Molecule 1 (ICAM1) Biomarker Activity (AID 2283003). As to conditions: primary human endothelial cells (HUVEC); actives raise or lower the signal. The method, boiled down: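 ELISA readout of ICAM1 in human umbilical vein endothelial cells in the 3C system, taken 24 h post-dose. Gain or loss of signal versus DMSO was fitted in both directions, with SRB total-protein staining run in parallel.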

Test [18] is described as follows: BSK_3C_Proliferation: Cell Proliferation Assessment in the BioMAP Diversity Plus: 3C Assay (AID 2283006).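 Note: potency may reflect either rise or fall in cell number versus DMSO.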 To be noted: primary human endothelial cells (HUVEC). The method, boiled down: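 Proliferation as total protein: sulforhodamine B (0.1%) stain of TCA-fixed subconfluent human umbilical vein endothelial cells, absorbance 560 nm, 48 h after dosing. Activity fitted in both directions against DMSO baseline.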

The target in test [19] is Peroxisome proliferator-activated receptor gamma (Homo sapiens) (UniProt P37231). Put plainly: ATG_PPARg_TRANS: Attagene TRANS-FACTORIAL HepG2 Assay for human Peroxisome Proliferator-activated Receptor-gamma (PPARg) (AID 2283007; active = hit-call score of the fitted dose curve at least 0.9, where 1 is the maximum). Put shortly: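 Read-out: reporter mRNA induction, detected by fluorescence after RT-PCR and capillary electrophoresis. Transiently transfected human HepG2 liver cells carrying a chimeric NR-Gal4 construct were dosed for 24 h; activity was fitted upward relative to DMSO.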
Sequence of Peroxisome proliferator-activated receptor gamma (Homo sapiens) (P37231 whole entry, looked up, the tested form may be a part): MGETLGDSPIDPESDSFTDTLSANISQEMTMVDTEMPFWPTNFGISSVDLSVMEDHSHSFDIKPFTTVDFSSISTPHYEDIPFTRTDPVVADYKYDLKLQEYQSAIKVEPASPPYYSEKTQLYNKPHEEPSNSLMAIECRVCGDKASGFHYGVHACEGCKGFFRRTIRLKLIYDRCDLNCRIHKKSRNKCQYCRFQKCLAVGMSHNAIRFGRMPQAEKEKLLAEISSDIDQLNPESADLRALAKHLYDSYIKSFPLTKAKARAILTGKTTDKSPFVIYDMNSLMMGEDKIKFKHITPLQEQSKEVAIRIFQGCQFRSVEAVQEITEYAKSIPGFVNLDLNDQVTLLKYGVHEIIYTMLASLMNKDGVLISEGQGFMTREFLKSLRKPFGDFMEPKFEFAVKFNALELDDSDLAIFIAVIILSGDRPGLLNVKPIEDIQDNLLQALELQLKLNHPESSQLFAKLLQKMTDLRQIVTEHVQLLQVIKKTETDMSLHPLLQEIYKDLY

Sequence of Nuclear receptor subfamily 1 group I member 2 (Homo sapiens) (O75469 whole entry, looked up, the tested form may be a part): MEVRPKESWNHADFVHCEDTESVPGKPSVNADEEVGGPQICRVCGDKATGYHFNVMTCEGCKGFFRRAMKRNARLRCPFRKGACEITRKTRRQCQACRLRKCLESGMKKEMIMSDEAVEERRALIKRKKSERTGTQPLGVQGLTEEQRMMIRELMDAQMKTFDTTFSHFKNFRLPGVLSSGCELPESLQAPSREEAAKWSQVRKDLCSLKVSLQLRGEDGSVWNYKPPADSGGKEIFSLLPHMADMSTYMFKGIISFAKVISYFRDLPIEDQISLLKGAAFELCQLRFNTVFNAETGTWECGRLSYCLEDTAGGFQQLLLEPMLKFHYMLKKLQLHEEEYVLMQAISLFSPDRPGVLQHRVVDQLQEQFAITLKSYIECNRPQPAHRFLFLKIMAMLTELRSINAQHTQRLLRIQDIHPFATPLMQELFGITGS
Sequence of human RAR-related Orphan Receptor beta (RORb), RORB (gene 6096) (Q92753 whole entry, looked up, the tested form may be a part): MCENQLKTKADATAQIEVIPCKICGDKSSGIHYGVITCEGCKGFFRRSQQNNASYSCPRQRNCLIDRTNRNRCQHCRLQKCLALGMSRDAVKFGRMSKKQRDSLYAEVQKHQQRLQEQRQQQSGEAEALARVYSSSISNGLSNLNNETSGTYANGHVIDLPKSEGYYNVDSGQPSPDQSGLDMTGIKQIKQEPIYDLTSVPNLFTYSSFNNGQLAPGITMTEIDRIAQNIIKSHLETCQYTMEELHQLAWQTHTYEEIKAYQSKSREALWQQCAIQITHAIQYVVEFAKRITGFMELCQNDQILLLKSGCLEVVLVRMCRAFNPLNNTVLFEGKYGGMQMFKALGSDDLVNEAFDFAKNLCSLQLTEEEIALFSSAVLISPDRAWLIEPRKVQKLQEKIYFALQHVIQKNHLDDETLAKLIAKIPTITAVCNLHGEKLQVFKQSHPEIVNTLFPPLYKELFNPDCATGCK
Sequence of human Peroxisome Proliferator-activated Receptor alpha (PPARa), PPARA (gene 5465) (Q07869 whole entry, looked up): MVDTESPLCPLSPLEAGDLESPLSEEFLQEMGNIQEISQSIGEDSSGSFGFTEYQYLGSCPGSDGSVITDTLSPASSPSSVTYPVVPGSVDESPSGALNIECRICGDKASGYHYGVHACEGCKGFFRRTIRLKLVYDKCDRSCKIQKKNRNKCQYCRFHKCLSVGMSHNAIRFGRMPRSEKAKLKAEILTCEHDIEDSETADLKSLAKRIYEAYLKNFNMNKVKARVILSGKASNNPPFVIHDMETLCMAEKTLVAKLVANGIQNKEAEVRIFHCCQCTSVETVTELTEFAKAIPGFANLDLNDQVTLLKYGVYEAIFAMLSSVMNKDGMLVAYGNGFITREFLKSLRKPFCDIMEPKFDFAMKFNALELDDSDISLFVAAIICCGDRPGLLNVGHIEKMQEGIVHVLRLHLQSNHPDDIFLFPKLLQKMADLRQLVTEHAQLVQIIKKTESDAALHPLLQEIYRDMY
Sequence of Myc proto-oncogene protein (Homo sapiens) (P01106 whole entry, looked up): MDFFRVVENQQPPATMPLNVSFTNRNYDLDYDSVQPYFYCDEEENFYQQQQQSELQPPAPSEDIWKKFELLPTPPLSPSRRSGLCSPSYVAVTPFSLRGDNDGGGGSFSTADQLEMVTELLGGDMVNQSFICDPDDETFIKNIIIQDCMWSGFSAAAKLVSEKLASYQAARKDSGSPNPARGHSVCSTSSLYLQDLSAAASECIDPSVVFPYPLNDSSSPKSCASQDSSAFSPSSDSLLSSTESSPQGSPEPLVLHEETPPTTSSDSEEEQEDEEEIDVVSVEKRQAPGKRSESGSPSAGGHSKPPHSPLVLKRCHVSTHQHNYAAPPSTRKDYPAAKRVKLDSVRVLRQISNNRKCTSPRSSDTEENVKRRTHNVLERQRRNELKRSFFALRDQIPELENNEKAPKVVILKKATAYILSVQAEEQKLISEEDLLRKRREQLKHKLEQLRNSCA
Sequence of human Retinoic Acid Receptor gamma (RARg), RARG (gene 5916) (P13631 whole entry, looked up, the tested form may be a part): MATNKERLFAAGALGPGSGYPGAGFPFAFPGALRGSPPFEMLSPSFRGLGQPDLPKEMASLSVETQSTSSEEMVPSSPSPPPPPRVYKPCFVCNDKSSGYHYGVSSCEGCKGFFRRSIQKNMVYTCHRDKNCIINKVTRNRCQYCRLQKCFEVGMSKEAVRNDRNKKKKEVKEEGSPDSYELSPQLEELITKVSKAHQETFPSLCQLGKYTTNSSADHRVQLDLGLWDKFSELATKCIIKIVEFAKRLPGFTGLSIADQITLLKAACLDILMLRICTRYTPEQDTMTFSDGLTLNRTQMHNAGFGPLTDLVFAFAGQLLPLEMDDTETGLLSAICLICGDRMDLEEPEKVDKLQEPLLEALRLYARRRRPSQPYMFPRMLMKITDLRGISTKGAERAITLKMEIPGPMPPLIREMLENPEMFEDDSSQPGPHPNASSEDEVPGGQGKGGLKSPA

Take `COC(=O)/C=C/C(C)=C\C=C\C(C)=C\C=C\C=C(C)\C=C\C=C(C)\C=C\C(=O)O`: the outcome in test [1], in test [2], in [3], in [5], in test [6] and in [7] was inactive. In addition, the call in test [8], in [9] and in test [10] was inactive. Further, in test [4], the AC50 was 67.9 µM (active).
Consider `CCOC(=O)[C@H](C)O`, for which the compound was classed as inactive in [1], in [2], in test [3], in [5], in test [6] and in test [7]. Also, the compound was classed as inactive in test [8], in [11], in [9], in [12] and in [13]. Also, in test [4], the AC50 is 26.7 µM (active).
On to `N=c1ccn2c(n1)O[C@H]1[C@H](O)[C@@H](CO)O[C@H]12`, for which the compound was classed as inactive in [1], in test [2], in test [3], in test [4], in test [5] and in test [6]. The compound was classed as inactive in test [7].
Regarding `O=C(c1ccc(O)cc1)c1ccc(O)cc1O`, the call in [1], in [2], in [3], in test [5], in [14] and in test [15] was inactive. Also, the result in [7], in test [17], in [9] and in test [10] was inactive. Further, the AC50 in test [4] was 100 µM (active); in [6] it was 100 µM (active); in [14], 15.9 µM (active); in test [16], 13.9 µM (active) and 20 µM (active); in test [18] it was 20 µM (active) and 15 µM (active); in [19], 35.3 µM (active).
With `CC(C)CCCCCOC(=O)CCS`, the result in [1], in [2], in test [3], in [4], in test [5] and in test [6] was inactive. For the same compound, the result in test [8], in test [19] and in test [10] was inactive. The AC50 in test [7] was 9.41 µM (active); in test [9], 27.1 µM (active).
